# Source: paper PMC4336329 (PLoS ONE, 2015)
# About 14,000 (4.5%) of roughly 310,000 compounds showed an effect of 50% or more. The effect is printed as a negative number. This is one part of a sample in which strong results are shown more often than they occur.
# Biological target: human ether-à-go-go-related gene (hERG) potassium channel (human, UniProt Q12809)
# Test: primary screen, population patch clamp on CHO cells stably expressing hERG; higher = less effect of the substance
# 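Note: peak tail current of the secondary pulse compared with the same well before compound.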
# Chain of human ether-à-go-go-related gene (hERG) potassium channel (Q12809 whole entry, looked up): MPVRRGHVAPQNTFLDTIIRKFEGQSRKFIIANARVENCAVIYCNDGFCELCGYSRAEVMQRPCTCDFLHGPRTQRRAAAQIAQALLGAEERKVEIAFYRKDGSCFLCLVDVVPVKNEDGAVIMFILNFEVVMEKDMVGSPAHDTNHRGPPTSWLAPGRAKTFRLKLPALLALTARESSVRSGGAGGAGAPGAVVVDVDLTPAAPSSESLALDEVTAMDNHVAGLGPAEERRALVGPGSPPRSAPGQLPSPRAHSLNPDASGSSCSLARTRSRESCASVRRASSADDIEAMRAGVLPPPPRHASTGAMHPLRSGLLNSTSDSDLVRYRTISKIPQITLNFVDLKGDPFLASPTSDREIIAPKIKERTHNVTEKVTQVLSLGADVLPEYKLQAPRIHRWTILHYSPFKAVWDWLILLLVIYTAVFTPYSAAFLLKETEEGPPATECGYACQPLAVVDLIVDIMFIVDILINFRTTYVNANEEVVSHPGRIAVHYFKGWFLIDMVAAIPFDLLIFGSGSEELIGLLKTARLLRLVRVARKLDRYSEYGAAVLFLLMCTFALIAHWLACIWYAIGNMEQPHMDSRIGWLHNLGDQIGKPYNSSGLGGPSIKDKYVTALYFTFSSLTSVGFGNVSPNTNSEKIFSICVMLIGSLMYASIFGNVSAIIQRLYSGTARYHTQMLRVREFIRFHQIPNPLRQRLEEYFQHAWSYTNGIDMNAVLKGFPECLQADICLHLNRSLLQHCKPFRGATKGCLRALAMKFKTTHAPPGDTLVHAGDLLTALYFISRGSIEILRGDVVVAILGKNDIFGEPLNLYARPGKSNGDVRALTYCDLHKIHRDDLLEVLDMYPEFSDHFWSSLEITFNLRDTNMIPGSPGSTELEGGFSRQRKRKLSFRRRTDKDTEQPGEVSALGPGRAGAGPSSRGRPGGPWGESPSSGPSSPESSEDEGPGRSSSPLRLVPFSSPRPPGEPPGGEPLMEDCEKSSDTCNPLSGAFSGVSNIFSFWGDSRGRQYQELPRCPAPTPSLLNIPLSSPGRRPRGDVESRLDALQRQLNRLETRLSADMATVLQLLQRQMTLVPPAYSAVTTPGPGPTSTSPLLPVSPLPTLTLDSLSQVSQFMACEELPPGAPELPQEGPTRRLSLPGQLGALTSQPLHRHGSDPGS
row,SMILES,"hERG current change (%, negative = inhibition) at 10uM [%]"
1,OCC1(Cc2ccc(Cl)cc2)CCN(Cc2ccc3nsnc3c2)CC1,-61.5
2,COc1ccc(N2CCN(CC(=O)c3ccc(Cl)cc3)CC2)cc1,10.5
3,Cc1oc2cc3oc(=O)c(CCC(=O)NCCCn4ccnc4)c(C)c3cc2c1C,-41.7
4,CN1CCCC(CC2Oc3ccccc3Sc3ccccc32)C1.O=C(O)C(=O)O (stereo not drawn),-67
5,CC1(C)CC(=O)C=C(c2cccc3c2oc2ccccc23)C1,-2.67
6,COc1cc(C(CCN2CCCC2)c2c(OC)cc(OC)c3ccc(=O)oc23)cc(OC)c1OC (stereo not drawn),-69.2
7,COc1ccc(C(=O)NCC(=O)OCC(=O)Nc2cc([N+](=O)[O-])ccc2F)cc1,-23.4
8,N/C(=N\OC(=O)c1cccc(C(F)(F)F)c1)c1cnccn1,16.7
9,Br.CCC(C)N1Cc2ccccc2C1=N (stereo not drawn),2.75
10,COC(=O)c1[nH]c2cccc(OC)c2c1NC(=O)CN1CC2(C)CC1CC(C)(C)C2 (stereo not drawn),9.92
11,COc1ccc(C(=O)N2CCN(c3nc4cc(C)ccc4cc3C#N)CC2)c(OC)c1,-22.8
12,COc1cc2[nH]c(=O)n(Cc3ccc(C(=O)N4CCC(N5CCCCC5)CC4)cc3)c(=O)c2cc1OC,12.3
13,Cc1cc(Nc2c(C)n(C)n(-c3ccccc3)c2=O)n2c(nc3cc(F)c(F)cc32)c1C#N,19.2
14,Cc1c(CC(=O)O)c(=O)oc2c(C)c(OCc3c(F)cccc3Cl)ccc12,5.53
15,CCC(C)(C)C1CCc2c(sc(NC(=O)c3ccoc3C)c2C(N)=O)C1 (stereo not drawn),17.8
16,COc1cc(CN2CCCC(C(=O)c3sccc3C)C2)cc(OC)c1O (stereo not drawn),-47.8
17,Cc1cccc(N(C(=O)c2csnn2)C(C(=O)NCc2ccccc2)c2ccncc2)c1 (stereo not drawn),-18.7
18,Br.CCN(CC)CCn1c(=N)n(CC(=O)c2ccc(Br)s2)c2ccccc21,-76.9
19,Cc1ccc(S(=O)(=O)NC(=O)COc2ccccc2C)c(C)c1,-21.9
20,COc1ccc(C)cc1NC(=O)C(C)N1CCOCC1.Cl (stereo not drawn),9.06
21,CCOc1ccc(Nc2nc3c(C)cccc3cc2C#N)cc1,4.76
22,O=C(C1CC(=O)N(c2ccc(F)cc2)C1)N1CCC(c2nc3ccccc3[nH]2)CC1 (stereo not drawn),-63.8
23,CC(C(=O)N1c2ccc(F)cc2CCC1C)N1C(=O)c2ccccc2C1=O (stereo not drawn),2.72

row,SMILES,"hERG current change (%, negative = inhibition) at 10uM [%]"
1,CN(c1cccc(NC(=O)c2cccc([N+](=O)[O-])c2)c1)S(C)(=O)=O,13.1
2,CC(C)(C)c1ccc(C(=O)Cn2cnnc2C#N)cc1,3.7
3,C/C(=N\NC(=O)Cc1ccccc1)c1cccs1,-4.86
4,O=C(c1cc2ccccc2oc1=O)N(Cc1ccccc1)C1CCS(=O)(=O)C1 (stereo not drawn),-12.2
5,CSc1ccccc1OCc1cc(C(=O)NCCn2nc(C)cc2C)no1,-0.00922
6,C=CCNC(=S)N1CCC(Cc2ccccc2)CC1,-25.9
7,O=C(Nc1cccc(Cl)c1N1CCOCC1)c1cccs1,-23.5
8,COc1cccc(NC(=O)Cn2c(=O)n(CCC(=O)NC3CCN(Cc4ccccc4)CC3)c(=O)c3ccccc32)c1,-57.6
9,CC(=O)N/C(=C/c1ccc(OC(F)F)cc1)C(=O)O,3.4
10,COC(=O)[C@@]1(Cc2ccccc2)C=C[C@@H](C)N1C(C)=O,2.06
11,COc1ccc(COc2ccsc2C(=O)Nc2ccc(Cl)cc2)cc1,7.17
12,CC(C)(C)c1ccc(OCC(O)CN2CCOCC2)cc1 (stereo not drawn),-3.19
13,CCCC(=O)N1CCN(c2ccc([N+](=O)[O-])cc2Cl)CC1,-52.2
14,CCOC(=O)N1CCN(Cc2nc(N)nc(Nc3ccc(OCC)cc3)n2)CC1,-67.6
15,O=[N+]([O-])c1ccc(NC(=S)N2CCN(c3ccccc3)CC2)cc1,-11.4
16,Cc1ccc(CNc2cc(C(=O)O)ccc2C)s1,19.2
17,COc1ccc(CCNC(=O)c2ccc(N3CCCC3=O)cc2)cc1OC,15.3
18,CCOC(=O)Cc1cc(C)[nH]c1C(=O)OCC,-5.81
19,COc1ccc(Cc2nc3ccc(C(=O)N4CCCCC4CCO)cc3o2)cc1 (stereo not drawn),4.93
20,Cc1cccc(C)c1NC(=O)CSc1nnc(-c2ccncc2)n1Cc1ccco1,-29.2
21,CCN1C(=O)/C(=C/C2=Cc3ccccc3OC2C)SC1=S (stereo not drawn),14.7
22,Cc1noc(C)c1CC(=O)N1CCCC(C(=O)c2ccc(C(C)(C)C)cc2)C1 (stereo not drawn),-18.8
